This is a sample that favours compounds with a hit; in the whole collection about 19% have one here.
SW480 rereplic: inducers of DNA re-replication in SW480 colon cancer cells; SW480 DNA re-replication, Hoechst DNA content imaging, 48 h; Potency, µM (doses to about 46.1 µM), without a hit: top-dose re-replication activation, most hits filed as activators; actives 1.8% (n = 340,000); note: potency is the fitted concentration of half-maximal effect; % of control where 0% means no effect; nearly all actives have a fitted effect of over 55% in size
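Hoechst fluorescence of nuclei (405 nm excitation, 500-530 nm emission) measured by plate-scanning imager after 48 hr compound exposure at 37 C; re-replication scored as increased number of nuclei with elevated intensity.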
TDP1 cell CPT: DT40-hTDP1 cell growth loss with CPT. chicken DT40 Tdp1-/-;hTDP1 cells + 20 nM CPT, ATP luminescence, 48 h. Potency, µM (series often up to 46.2 µM), for the others: top-dose activity change, negative = growth inhibition, actives largely listed as inhibitors. actives 12% (n = 420,000); note: potency is the fitted concentration of half-maximal effect; % is set by controls: 0 for no effect and ±100 for the full control effect; nearly all actives have a fitted effect of over 55% in size
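Chicken DT40 Tdp1-/- cells complemented with human TDP1, 400 cells/well, exposed to compounds plus 20 nM camptothecin for at least 48 h at 37 C; viability read as ATP content by CellTiter-Glo luminescence.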
TDP1 cell noCPT: qHTS for Inhibitors of human tyrosyl-DNA phosphodiesterase 1 (TDP1): qHTS in cells in absence of CPT | DT40 Tdp1-/- hTDP1 cells, no CPT, ATP luminescence, 48 h | Potency, µM (titrated, usually from 46.2 µM), for the others: at the top dose activity change, negative = growth inhibition, actives largely listed as inhibitors | actives 15% (n = 420,000) | AID 686978, 2013; note: potency is the fitted concentration of half-maximal effect; % is set by controls: 0 for no effect and ±100 for the full control effect; nearly all actives have a fitted effect of over 55% in size
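Seeded 400 DT40-hTDP1 cells/well (vehicle DMSO, no 20 nM CPT); pinned compounds; ≥48 hr at 37 °C; CellTiter-Glo luminescence as viability measure.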
IL-1B inflam inh: blocks inflammasome-driven IL-1 beta release; THP-1 LPS/ATP IL-1B secretion, AlphaLISA, 16 h; hits give low values; activity change, % at 57.5 µM; actives 4.7% (n = 360,000); in the data active = activity change below about -50%; inconclusive = mostly about -30% to -49%; note: % is set by controls: 0 for no effect and ±100 for the full control effect
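Secreted IL-1B measured by AlphaLISA bead assay after 16 h compound exposure of THP-1 cells; compounds (final up to 57.5 uM) added 1 h before LPS (250 ng/mL) and ATP (1.25 mM) stimulation; lower signal means less secretion.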
MCF10A rerep: inducers of DNA re-replication in MCF 10A breast cells; MCF 10A DNA re-replication, Hoechst nuclear intensity, 48 h; actives 2.9% (n = 350,000); Potency, µM (series often up to 46.1 µM), for inactives: top-dose activity, positive = re-replication, most hits filed as activators; note: potency is the fitted concentration of half-maximal effect; % of control where 0% means no effect; nearly all actives have a fitted effect of over 50% in size
BCR signal inh: blocks chronic active B-cell receptor signaling; ABC-DLBCL IkBa-CBG/CBR reporter, luminescence ratio, 4 h; Potency, µM (titrated, usually from 46.1 µM), for the others: at the highest dose activity change, negative = inhibition, hits mostly inhibitors; actives 0.05% (n = 340,000); active = well fitted inhibition curve with a large enough effect in the signal ratio, with a control signal flat, not every such curve was filed as active; inconclusive = small, poorly fitted or top-dose-only effect, or effect the other way, or a change in a side signal; the % refers to the signal ratio;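 note: potency is the fitted concentration of half-maximal effect; plate controls were basal doxycycline-induced cells for no effect and cells given 10 µM MG132 for full effect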
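Cell line TMD8 (human ABC DLBCL), stably expressing tet-inducible CBG68-IkBa fusion and CBR; IMDM/0.5% FBS; cpd up to 46 uM; dox induction, 4 h, 37C/5% CO2; dual luminescence; green/red ratio; MG132 control.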
An asterisk follows results filed as active; ? = inconclusive; . = no result shown; [ ] = dose if it differs, or a comment. Unless noted, calls come from the whole dose curve; as a rule, active = well fitted curve in the direction sought with a large enough effect; inconclusive = small, poorly fitted or top-dose-only effect, or another doubt; inactive = no such curve, though single readings can be large; an effect the other way counts as inactive or inconclusive.

SMILES	SW480 rereplic	TDP1 cell CPT	TDP1 cell noCPT	IL-1B inflam inh	MCF10A rerep	BCR signal inh
COCCCNC(=O)c1cc(-c2cccnc2)nc2ccccc12	-3.2%	-7.7%	-7.3%	25.8	2.6%	4.7%
O=C(O)c1ccc(/C=N/Nc2ccc(C(F)(F)F)cn2)cc1	5.8µM*	?	?	20.2	11.6µM*	?
Cc1ccc(OCC(=O)Nc2ccon2)c([N+](=O)[O-])c1	-1.7%	-0.5%	1.1%	-19.9	-6.5%	4.4%
O=C(C1CCCN(S(=O)(=O)c2cccc3nsnc23)C1)N1CC=C(c2ccccc2)CC1 (configuration not stated)	0.2%	13µM*	10.3µM*	-54.8*	24.5%	0.8%
O=C(Nc1cc(Cl)ccc1N1CCOCC1)c1ccco1	-6.0%	1.0%	-9.0%	?	0.5%	14.0%
CC(C)[C@@H](NC(=O)C1CCC(CNC(=O)[C@H](Cc2ccccc2)NC(=O)OC(C)(C)C)CC1)C(=O)O (some centres not stated)	-10.6%	0.9%	-2.6%	4.8	-5.4%	-0.3%
COc1cc(CNCc2ccccc2)c(Br)cc1OC1CCCC1	6.0%	?	?	-54.9*	?	?
Cc1ccc(/C=C2\SC(=S)N(CCCC(=O)NNC(=O)c3ccccc3O)C2=O)cc1	0.5%	?	18.4µM*	0.0	2.2%	?
CCOc1ccccc1NC(=O)Cc1noc2ccc(C)cc12	.	-12.1%	?	.	.	.
Cc1ccc(Cn2nnnc2CN2CCC(c3nc4ccc(Cl)cc4[nH]3)CC2)cc1	12.0%	2.59µM*	2.31µM*	-81.4*	?	?
Cn1c(=O)n(C)c2cc(NC(=O)CSc3ccccc3)ccc21	22.9%	-21.3%	-9.2%	19.0	-0.4%	-0.8%
O=C(O)CSc1nnc(Cc2ccccc2)n1-c1ccccc1	-0.1%[9.22 µM]	-12.5%	0.3%	50.0	-10.7%	12.4%
COc1ccc(-c2cnc3c(NC=O)cc(-c4ccc(F)cc4)cn23)cc1OC	.	0.0058µM*	0.013µM*	-14.0	.	.
COc1ccc(C(=O)CSc2nnc(CNC(=O)c3ccccc3F)n2C)cc1OC	-13.8%	3.2%	-4.6%	8.2	-12.9%	-0.8%
Cc1cc(C)cc(OCC(=O)NNC(=O)c2ccccn2)c1	-4.0%	9.2µM*	6.51µM*	103.4	-3.1%	-10.7%
COc1ccc(C(=O)c2c(-c3cccc(C)c3)oc3ccc(N4CCOCC4)cc23)cn1	13.2%	?	14.6µM*	?	?	19.0%
Cc1ccc2nc3c(c(N)c2c1)CCN3c1ccccc1	2.7%	16.4µM*	18.4µM*	-77.4*	14.9%	?
CCCN(CC(=O)Nc1ccccc1C)C(=O)c1ccc(-c2ccc([N+](=O)[O-])cc2)o1	11.6%	?	20.6µM*	-4.0	21.8%	?
COc1ccc(C)cc1NS(=O)(=O)c1cnc(N)nc1	.	2.2%	-3.5%	.	.	.
C/C(=N\NC(=O)c1cccc(N/N=C(\C)c2ccccc2)c1)c1ccccc1	-6.9%	-0.8%	?	-0.1	4.8%	?
O=c1c2cc(F)ccc2sn1-c1ccccc1Cl	.	2.59µM*	2.31µM*	-104.5*	.	.
COc1ccccc1C(=O)NCc1ccc2c(c1)CCN2C(=O)c1cccc(C)c1	.	?	?	.	.	-18.2%
CCc1nnc(NS(=O)(=O)c2ccc(NC(=O)CCC(=O)OC)cc2)s1	-17.0%	8.0%	10.6%	39.3	0.581µM*	0.4%
CCOC(=O)C1=C(C)N(C)C(=O)NC1c1cccc([N+](=O)[O-])c1 (configuration not stated)	-7.5%	-28.8%	-0.4%	-2.7	?	.
Cc1ccc(C)c(N(C)C(=O)C2CCN(S(=O)(=O)c3cccc4nsnc34)CC2)c1	.	16.4µM*	13µM*	.	.	.

Assay outcomes as filed in PubChem.
